Hits are enriched below; roughly 2.6% of the tested compounds scored in any of these assays.
Cruzain Triton: qHTS Assay for Promiscuous and Specific Inhibitors of Cruzain (with detergent). 0.43% of 200,000 active. Cruzipain (Trypanosoma cruzi), P25779. Potency, µM, without a hit: max response, negative = inhibition, hits mostly inhibitors. purified cruzain, Z-FR-AMC fluorescence, 0.01% Triton;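 also: plate controls were neutral wells for no effect and buffer without enzyme for full effect; nearly all actives have a fitted effect of over 40% in size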
Target sequence (P25779 123-467 limits assumed): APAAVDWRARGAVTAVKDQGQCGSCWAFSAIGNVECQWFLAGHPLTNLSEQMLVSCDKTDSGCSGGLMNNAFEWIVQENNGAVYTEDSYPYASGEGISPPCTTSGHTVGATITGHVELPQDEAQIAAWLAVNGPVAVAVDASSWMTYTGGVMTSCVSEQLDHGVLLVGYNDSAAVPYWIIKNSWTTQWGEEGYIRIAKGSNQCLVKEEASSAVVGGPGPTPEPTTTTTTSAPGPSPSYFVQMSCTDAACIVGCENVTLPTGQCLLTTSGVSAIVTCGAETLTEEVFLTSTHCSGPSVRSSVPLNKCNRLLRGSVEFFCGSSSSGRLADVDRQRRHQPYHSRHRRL
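In this qHTS format, compounds are incubated with 1.5 nM cruzain for 15 min at room temperature before 2 uM Z-FR-AMC is added. Release of AMC is followed at 360/450 nm, and progress is taken as the 60 s fluorescence difference.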
Cruzain inh noDet: qHTS Assay for Promiscuous and Specific Inhibitors of Cruzain (without detergent); Cruzipain (Trypanosoma cruzi), P25779; 2.3% of 200,000 active; purified cruzain, Z-FR-AMC fluorescence, no detergent; Potency, µM, for the others: max response, negative = inhibition, hits mostly inhibitors;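 also: plate controls were enzyme without inhibitor for no effect and buffer without enzyme for full effect; nearly all actives have a fitted effect of over 40% in size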
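Detergent-free condition (0.00005% Triton X-100) in acetate buffer pH 5.5 with DTT. 1.5 nM enzyme and compound were pre-mixed 15 min, then 2 uM Z-FR-AMC substrate added; reaction progress from fluorescence change between first and third reads (60 s).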
* hit, by the source's call; ? = inconclusive. Calls follow the shape of the dose curve; as a rule, active = well fitted curve in the direction sought with a large enough effect; inconclusive = small, poorly fitted or top-dose-only effect, or another doubt; inactive = no such curve, though single readings can be large; an effect the other way counts as inactive or inconclusive. Potency is read from the fitted curve at half-maximal effect.

SMILES	Cruzain Triton	Cruzain inh noDet
CC(=O)OC1C(=O)[C@@]2(C)C(O)CC3OC[C@]3(OC(C)=O)C2C(OC(=O)c2ccccc2)[C@]2(O)CC(OC(=O)C(O)C(NC(=O)c3ccccc3)c3ccccc3)C(C)=C1C2(C)C (some centres not stated)	0%	?
O=C(N/N=C/c1cccnc1)c1cc2c(ccc3ccccc32)o1	-22%	4%
CCOc1ccc(S(=O)(=O)c2c(C(=O)c3ccc(CC)cc3)cnc3ccc(C)cc23)cc1	-4%	20µM*
COc1cccc(CCNC(=O)c2c(O)nc3c(C)cccn3c2=O)c1	-1%	12%
Cc1cc(C)c2c(=O)cc(C(=O)NCCc3ccc(S(N)(=O)=O)cc3)oc2c1	-1%	-3%
CCOc1ccc(Cn2nnc(C(=O)Nc3cccc(SC)c3)c2N)cc1	-1%	3%
CCN(CC)S(=O)(=O)c1ccc(Cl)c(NC(=O)c2cc(Cl)ccc2Cl)c1	-5%	-18%
C=CCc1ccccc1OCCSc1nc(-c2ccc(C(C)(C)C)cc2)nc2cc(=O)[nH]n12	-3%	4µM*
Cc1ccsc1C(=O)OCC(=O)Nc1ccc(Cl)cc1C(F)(F)F	3%	-3%
Clc1ccc(-n2ncc3c(NCC4CCCO4)ncnc32)cc1 (configuration not stated)	-2%	-9%
O=Cc1cn(Cc2ccc([N+](=O)[O-])cc2)c2ccccc12	-7%	?
COc1ccc(S(=O)(=O)Nc2ccc3oc4c(c3c2)CCCC4)cc1	-11%	?
COc1ccccc1CNC(=O)CN1C(=O)CSc2c1c(C)nn2-c1ccccc1	-1%	-8%
CCc1cc2c(-c3ccccc3)cc(=O)oc2c(CN2CCOCC2)c1O	-6%	4%
COc1ccc(Cl)cc1NC(=O)Cn1nnc2sc3c(c2c1=O)CCC(C(C)(C)C)C3 (configuration not stated)	0%	6%
O=C1c2cccc3cccc(c23)C(=O)N1OS(=O)(=O)c1ccccc1	-13%	0%
CCOC(=O)c1cccc(NC(=O)c2cc3sccc3n2Cc2ccc(Cl)cc2)c1	4%	9%
COC(CNC(=O)c1ccc2nc(-c3cccs3)c(-c3cccs3)nc2c1)OC	-12%	29%
COc1ccc([N+](=O)[O-])cc1COc1cc(C)cc2oc(=O)cc(-c3ccccc3)c12	0%	32µM*
Cn1c(/C(C#N)=C/c2ccc(C(F)(F)F)cc2)nc2ccccc21	-1%	2%
COc1ccc(C2=C(C)C(=O)N(Cc3ccc(C(=O)Nc4ccc(C)c(C)c4)cc3)S2(=O)=O)cc1	-3%	7.9µM*
COc1ccc(N2C(=O)CS(=O)(=O)C23C(=O)N(Cc2ccccc2F)c2ccccc23)cc1Cl (configuration not stated)	-2%	2µM*
CCC1CCc2nc3sc(C(=O)Nc4cccc(C(F)(F)F)c4)c(N)c3cc2C1 (configuration not stated)	-3%	-34%
Cc1ccc(C)c(S(=O)(=O)c2cnc(SCC(=O)Nc3ccc(F)cc3F)[nH]c2=O)c1	-12%	?
N#Cc1c[nH]n2c(NC3CCCCC3)c(-c3ccccc3F)nc12	-2%	-1%
SMILES	Cruzain Triton	Cruzain inh noDet
O=C(N/N=C/c1cn(-c2ccccc2)nc1-c1cc2ccccc2o1)c1ccccc1Br	-4%	7.9µM*
O=C(O)[C@@H](c1ccccc1)N1Cc2ccccc2C1=O	-27%	16µM*
Cc1ccccc1Cn1c(SCc2ccc(C(=O)NCCc3ccccc3)cc2)nc2ccncc21	-9%	2%
CCOC(=O)c1c(NC(=O)c2cc(C(C)C)on2)sc(C)c1C	-2%	-11%
Cc1ccc(S(=O)(=O)c2c(Nc3ccc(C)c(C)c3)sc(C(=O)c3ccc4c(c3)OCO4)c2N)cc1	-2%	2.5µM*
COC(=O)c1c(NC(=O)c2c(-c3ccccc3Cl)noc2C)sc2c1CCC2	-5%	13µM*
CCOc1ccc(C(=O)Nc2nnc(S(=O)(=O)Nc3ccccc3)s2)cc1	-1%	0%
Cc1ccc(CCC(=O)Nc2ncc(Cc3cccc(Cl)c3Cl)s2)o1	1%	13µM*
CSc1nnc2c(n1)OC=Nc1ccccc1-2	-6%	-7%
COc1cc(NC(=O)c2cccs2)c(C(=O)OCC(=O)c2cc(C)n(-c3ccccc3)c2C)cc1OC	-11%	3.2µM*
CCOC(=O)c1sc(NC(=O)CSc2nc3c(cc2C#N)CCCCCC3)c(C#N)c1C	-3%	?
CCOC(=O)c1sc(NC(=O)CSc2nnnn2-c2ccc(C)cc2)c(C(=O)OCC)c1C	1%	-29%
CCOc1ccc(OCC)c(NC(=O)C(NS(=O)(=O)c2ccc(Br)s2)c2ccccc2)c1 (configuration not stated)	-1%	10µM*
c1ccc2c(c1)nc(N1CCOCC1)c1nnnn12	-1%	-12%
CCCCNc1c2c(nc3c(-c4ccccc4)c(C)nn13)CCC2	-12%	7.9µM*
CCOc1ccc(CCNC(=O)Cn2c(=O)c3cccn3c3ccc(F)cc32)cc1OCC	-1%	5%
